Measured values from PubChem BioAssay AID1851 (National Center for Advancing Translational Sciences (NCATS), 2009).
Out of some 16,000 compounds screened, about 5,800 (36%) were called active. Not shown: some 23% with an inconclusive outcome. Calls follow the shape of the dose curve; as a rule, active = well fitted curve in the direction sought with a large enough effect; inconclusive = small, poorly fitted or top-dose-only effect, or effect the other way; inactive = no such curve, though single readings can be large or run the other way. The list shows a part of the results.

biological target: Cytochrome P450 2C19 (Homo sapiens) (UniProt P33261); assay: Cytochrome panel assay with activity outcomes; conditions: recombinant CYP, pro-luciferin dealkylation, luminescence, p450-cyp2c19; series mostly up to 57.1 µM; activity, negative = inhibition: at the top concentration
% is scaled to controls: 0 for no effect and ±100 for the full control effect.

Sequence of Cytochrome P450 2C19 (Homo sapiens) (P33261 whole entry, looked up): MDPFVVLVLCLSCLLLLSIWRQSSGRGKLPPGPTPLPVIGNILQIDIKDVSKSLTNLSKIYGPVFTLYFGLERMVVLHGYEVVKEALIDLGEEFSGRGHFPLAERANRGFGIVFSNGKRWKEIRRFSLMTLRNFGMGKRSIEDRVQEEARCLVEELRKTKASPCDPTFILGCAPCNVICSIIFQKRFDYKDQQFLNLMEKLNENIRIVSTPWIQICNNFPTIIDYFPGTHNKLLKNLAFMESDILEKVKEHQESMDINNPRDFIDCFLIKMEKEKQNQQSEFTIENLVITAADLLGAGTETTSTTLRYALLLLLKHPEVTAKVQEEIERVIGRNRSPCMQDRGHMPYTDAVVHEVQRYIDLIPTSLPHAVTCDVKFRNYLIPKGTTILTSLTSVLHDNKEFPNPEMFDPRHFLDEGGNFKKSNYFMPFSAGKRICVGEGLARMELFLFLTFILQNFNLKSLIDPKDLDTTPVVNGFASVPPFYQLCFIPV

Row | SMILES | activity, negative = inhibition | AC50
1 | C[C@@H](CNC(N)=O)NC(N)=O | 25.4% [at 11.4 µM] (inactive) | 
2 | COc1ccccc1CNC(=O)CSc1nc2nc(C)cc(C)n2n1 |  | 10 µM (active)
3 | Cc1ccc(CSc2nc3c(c(SCC(=O)O)n2)CCCC3)cc1 | -21.9% (inactive) | 
4 | O=C(O)Cc1ccc(O)c(O)c1 | -5.87% (inactive) | 
5 | O=C(c1ccncc1)N1CCC2(CC1)CN(c1ncccn1)C2 | -28.5% (inactive) | 
6 | C=CCOc1cccc(CNn2cn[nH]c2=S)c1 |  | 7.94 µM (active)
7 | Cc1cccc(Sc2c([N+](=O)[O-])ncn2C)n1 | -22.4% (inactive) | 
8 | O=C(CSc1nc(-c2ccccc2)nc2ccccc12)Nc1nccs1 | -22.4% (inactive) | 
9 | O=C(O)CC/C=C\CC[C@H]1[C@@H](N2CCCCC2)[C@@H](O)C[C@@H]1OCc1ccc(-c2ccccc2)cc1 | 12.9% (inactive) | 
10 | O=C(c1ccncc1)N1CCC2(CCCN(C(c3ccccc3)c3ccccc3)C2)CC1 |  | 10 µM (active)
11 | COc1cc(C(=O)NCCC(C)C)c([N+](=O)[O-])cc1OC | -5.49% (inactive) | 
12 | CC(=O)NC1=NC(=O)C(C)S1 (stereo unspecified) | 17.4% (inactive) | 
13 | COc1ccc(NC(=O)N2CCC3(CC2)CCN(C(=O)c2cccn2C)CC3)cc1 | 9.41% (inactive) | 
14 | CCOC(=O)N/N=C/c1ccc(C)o1 | -11.5% (inactive) | 
15 | CSc1cccc(NC(=O)OC2CCCCCCCCCCC2)c1 | -41.3% [at 11.4 µM] (inactive) | 
16 | C=C1C=C(Br)C2(OCCCO2)[C@H]2OC12 (stereo partly specified) | 18% [at 11.4 µM] (inactive) | 
17 | Cc1cccc(C(=O)NC(=S)N2CCN(C)CC2)c1 | 18.4% (inactive) | 
18 | O=c1oc2cc(Oc3c([N+](=O)[O-])cc(C(F)(F)F)cc3[N+](=O)[O-])ccc2c2c1CCCC2 |  | 2.82 µM (active)
19 | Nc1nc2n[nH]nc2c(=O)[nH]1 | 32.2% [at 25.6 µM] (inactive) | 
20 | COC(=O)C1=C(N)N(c2ccccc2C(F)(F)F)C2=C(C(=O)CCC2)C1c1ccc2c(c1)OCO2 (stereo unspecified) |  | 20 µM (active)
21 | O=C1Nc2ccc(F)cc2C12Nc1ccccc1-c1nnc(SCc3ccccc3F)nc1O2 (stereo unspecified) |  | 4.47 µM (active)

Row | SMILES | activity, negative = inhibition | AC50
22 | COC(=O)[C@@H]1C[C@H]1[C@@H](NC(=O)Oc1ccc(F)cc1)c1ccccc1 |  | 10 µM (active)
23 | N#Cc1ccc(C(c2nnnn2Cc2ccccc2)N2CCCC2)cc1 (stereo unspecified) |  | 11.2 µM (active)
24 | C=CCNc1sc(C(=O)c2ccccc2)c(N)c1C#N |  | 6.31 µM (active)
25 | O=S(=O)(O)CCCc1cccc2ccccc12 | 21.3% [at 11.4 µM] (inactive) | 
26 | C=CC[C@@H]1C=C[C@H](O/N=C(\C)CCN2CCc3nc(-c4ccccc4)c(-c4ccccc4)cc3C2)[C@H](CO)O1 | -25.6% [at 11.4 µM] (inactive) | 
27 | c1ccc2sc(SCN(C3CCCCC3)C3CCCCC3)nc2c1 | -38.6% [at 11.4 µM] (inactive) | 
28 | COC(=O)/C=C\c1cc(O)ccc1O |  | 15.8 µM (active)
29 | O=C(Nc1cccn(Cc2ccc(F)cc2)c1=O)NC1CCCCC1 |  | 10 µM (active)
30 | CCOc1ccc(C(=O)CCC(=O)O)cc1 | -28.2% (inactive) | 
31 | O=C(N/N=C/c1c[nH]c2ccc(Br)cc12)c1ccn(Cc2ccc(Cl)cc2)n1 |  | 3.55 µM (active)
32 | O=C(Nc1ccc2oc(-c3ccccc3F)nc2c1)c1ccc2c(c1)OCCO2 |  | 3.98 µM (active)
33 | CCOC(=O)C1CCCN(C(=O)c2sc3nc(-c4ccc(OC)cc4)cn3c2C)C1 (stereo unspecified) |  | 7.94 µM (active)
34 | Cc1sc2ccccc2[n+]1CCC(C)S(=O)(=O)[O-] (stereo unspecified) | -14.6% (inactive) | 
35 | Cc1nc2cnc(N3CCOCC3)nc2n(CCC#N)c1=O | -4.01% (inactive) | 
36 | O=C(N/N=C/c1ccc(Cl)cc1)Nc1ccccc1 |  | 11.2 µM (active)
37 | Cc1ccc(NC(=O)c2ccc(NCC3CCCO3)c([N+](=O)[O-])c2)cc1Cl (stereo unspecified) |  | 5.01 µM (active)
38 | CCCC[C@@H]1C[C@H]1C(NC(=O)c1ccco1)c1ccc(C(=O)OC)cc1 (stereo partly specified) |  | 1 µM (active)
39 | CCn1c2ccccc2c2cc(N=C3SC(CC(=O)Nc4ccccc4)C(=O)N3C)ccc21 (stereo unspecified) |  | 2 µM (active)
40 | CCC1CCCCN1Cc1cc(OC)c(O)c([N+](=O)[O-])c1 (stereo unspecified) | -2.44% (inactive) | 
41 | COCCn1c(=O)c(-c2cc(F)cc(F)c2)nc2cnc(N(C)C)nc21 | 38.8% (inactive) | 
42 | O=C(Nc1ccccc1-c1nc2ccccc2[nH]1)c1ccc(S(=O)(=O)N2CCCCC2)cc1 |  | 2.51 µM (active)

Row | SMILES | activity, negative = inhibition | AC50
43 | CC(C)CN=C(N)N=C(N)N | -8.28% [at 11.4 µM] (inactive) | 
44 | CC(C)(C)c1ccc(-c2nnc(SCc3ccc(Cl)cc3)n2-c2cccc(C(F)(F)F)c2)cc1 | -28.9% [at 11.4 µM] (inactive) | 
45 | O=C(CSC1=NCCS1)N1CCN(c2ccc(Cl)cc2)CC1 |  | 3.55 µM (active)
46 | COC(=O)c1ccc(NC(=O)c2ccccc2NS(=O)(=O)c2ccccc2)cc1 |  | 3.98 µM (active)
47 | COC(=O)C1CSC(C(=O)OC)N1C(=O)Nc1c(C)cccc1C (stereo unspecified) |  | 7.94 µM (active)
48 | O[C@H](CNc1ccccn1)c1ccccc1 | -7.78% [at 11.4 µM] (inactive) | 
49 | Cc1cc(C)n(-c2nc(NCC(C)O)c3c4c(sc3n2)COC(C)(C)C4)n1 (stereo unspecified) | -19.4% (inactive) | 
50 | Nc1nnc(C(c2ccccc2)c2ccccc2)s1 |  | 22.4 µM (active)
51 | CCCCCCCCCCCCCCCCCC(=O)O[C@H](CC(=O)O)C[N+](C)(C)C | -2.77% (inactive) | 
52 | C/C(CC(=O)NCc1ccco1)=N\NC(=O)Cc1ccccc1 | -5.7% (inactive) | 
53 | CCOc1ccccc1Nc1ccc(N)cc1S(=O)(=O)O | -16.1% [at 11.4 µM] (inactive) | 
54 | COc1ccc(-c2ccc(=O)n(CC(=O)Nc3nnc(C(C)C)s3)n2)cc1OC | -29.9% (inactive) | 
55 | COc1cccc(-c2nc(NCCc3c[nH]c4ccc(OC)cc34)c3ccccc3n2)c1 |  | 1.58 µM (active)
56 | COCCn1c(=O)c(-c2cc(F)cc(F)c2)nc2cncnc21 | -22% (inactive) | 
57 | CN(C)c1ncc2ncc(=O)n(CCc3ccccc3)c2n1 |  | 2 µM (active)
58 | Clc1ccccc1-c1nccc(-n2ccnc2)n1 |  | 2.51 µM (active)
59 | C[C@@H](C(=O)NCc1ccc(S(C)(=O)=O)cc1)[C@@H]1C[C@@]1(C)[C@@H](NC(=O)OCc1ccccc1)c1ccccc1 |  | 1.26 µM (active)
60 | Cc1ccccc1Oc1ncnc2oc(-c3ccccc3)cc12 |  | 3.98 µM (active)
61 | O=C=Nc1ccc(Cc2ccc(N=C=O)cc2)cc1 (tested in a mixture with another compound) | -1.1% [at 11.4 µM] (inactive) | 
